GPR151 activ = activators of human GPR151; hit rate 1% among 650,000; PathHunter beta-arrestin GPR151 cells, luminescence; activation, % at 11.2 µM; AID 1508602; Q8TDV0; in the data active means activation above about 4.9%;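 further: 0% = median of compound wells and 100% = cells with positive control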
TEAD-YAP block = TEAD-YAP interaction inhibition. HEK-TIYL cells, TEAD-Gal4/YAP UAS-luciferase luminescence. inhibition, % at 9.12 µM. hit rate 1.4% among 640,000; in the data active means inhibition above about 32%;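 further: 0% = median of test compound wells and 100% = reference inhibitor wells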
FBW7 act = activators of human E3 ligase FBW7 | hit rate 0.13% among 650,000 | normalized activity (activation), % at 26.1 µM | AlphaScreen FBW7–phospho-cyclin E peptide binding, activator screen | AID 1259310; in the data active means normalized activity above about 1.9%;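 further: purified mutant Fbw7 with reduced substrate affinity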
Target sequence (Q969H0 whole entry, looked up): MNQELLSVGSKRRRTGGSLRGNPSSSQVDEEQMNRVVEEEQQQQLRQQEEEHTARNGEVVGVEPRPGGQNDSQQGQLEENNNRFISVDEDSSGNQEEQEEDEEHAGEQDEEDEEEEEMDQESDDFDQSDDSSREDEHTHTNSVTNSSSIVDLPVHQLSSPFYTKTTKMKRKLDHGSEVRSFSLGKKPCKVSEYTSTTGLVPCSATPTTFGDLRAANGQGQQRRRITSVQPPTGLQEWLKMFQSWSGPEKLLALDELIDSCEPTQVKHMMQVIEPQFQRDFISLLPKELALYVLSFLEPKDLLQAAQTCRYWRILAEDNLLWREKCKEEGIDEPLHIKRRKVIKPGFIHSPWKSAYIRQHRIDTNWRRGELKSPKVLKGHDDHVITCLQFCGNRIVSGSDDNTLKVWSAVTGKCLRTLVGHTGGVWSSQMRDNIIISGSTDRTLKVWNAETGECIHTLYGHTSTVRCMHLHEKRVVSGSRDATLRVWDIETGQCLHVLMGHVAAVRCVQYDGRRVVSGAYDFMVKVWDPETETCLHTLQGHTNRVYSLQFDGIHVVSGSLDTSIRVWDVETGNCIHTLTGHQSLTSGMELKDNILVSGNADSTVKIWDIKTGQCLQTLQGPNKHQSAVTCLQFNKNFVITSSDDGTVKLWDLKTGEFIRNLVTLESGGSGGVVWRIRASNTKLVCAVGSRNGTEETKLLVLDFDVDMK
MITF inh = blocks human microphthalmia-associated transcription factor. O75030. AlphaScreen MITF homodimerization, bead proximity signal. inhibition, % at 2.6 µM. hit rate 0.91% among 650,000; in the data active means inhibition above about 50%;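 further: 0% = vehicle wells with protein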
MITF confirm = human MITF inhibition, confirmation; shares compounds with MITF inh; AlphaScreen MITF homodimerization, biotin/His-MITF beads; AID 1259372; inhibition, % at 2.6 µM; hit rate 16% among 4,700;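 active means inhibition above a cutoff derived from the DMSO control wells, cut at about 28% in these data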;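 further: 0% = MITF dimer wells with DMSO only; inhibitors lower the bead chemiluminescence by keeping MITF from dimerizing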
AS interf DR = optically interferes with AlphaScreen signal in dose response; shares compounds with MITF inh; AlphaScreen optical interference counterscreen, cell-free; IC50, µM; hit rate 6% among 480; AID 1259373; call rule not given here
AlphaScreen intf2 = counter-screen: compounds optically interfering with AlphaScreen | shares compounds with MITF inh | LysRS AlphaScreen counterscreen, signal interference, triplicate | inhibition, % at 2.6 µM | hit rate 7.6% among 4,700 | AID 1259376;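 active means inhibition above a cutoff derived from the DMSO control wells, cut at about 30% in these data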
The depositor's hits bear a star; · = no result given. Only some compounds are listed: those with a hit (about 3.5% of all), similar ones and a draw of the others.

SMILES	GPR151 activ	TEAD-YAP block	FBW7 act	MITF inh	MITF confirm	AlphaScreen intf2	others
Cc1cc(C)c(OCCCNCCN(C)C)c(Br)c1	2	1	-1	55*	3	21
Cc1ccc(NC(=O)CSc2nnc3c(n2)[nH]c2ccc(S(=O)(=O)N4CCCCC4)cc23)cc1C	1	7	0	15	·	·
C=CCc1cc(Cl)ccc1OCCCN1CCN(C)CC1	1	7	0	79*	4	10
COc1ccc(NC(=O)CN(C)CC(=O)Nc2ccccc2SC)cc1	2	-3	0	75*	4	12
Cc1c(C(=O)N2CCC3(CC2)OCCO3)sc2ncn(CC(=O)Nc3ccc(C(C)C)cc3)c(=O)c12	2	6	0	7	·	·
O=C(C1CCCN(Cc2cccnc2)C1)N1CCCCC1 (stereo not given)	1	10	0	104*	-26	-5
COc1cccc(Nc2nc(-c3ccc(OC)c(F)c3)cs2)c1	0	19	0	9	·	·
O=C(Cc1ccccc1)Nc1nnc(C2=COCCO2)o1	-1	0	0	29	·	·
CC(C)c1nnc(NC(=O)CSc2nnc3n(N)cnn23)s1	0	-2	0	2	·	·
O=C(c1ccc(F)cc1)N1CCN(Cc2ccccc2[N+](=O)[O-])CC1	3	5	0	55*	-14	-5
c1ccc(OCCNc2ncnc3nc(Nc4nccc5ccccc45)[nH]c23)cc1	2	-2	0	14	·	·
Cc1ccnc2nc(C(=O)Nc3nc(-c4ccccn4)cs3)nn12	0	1	-1	65*	59*	79*
NC(=O)CSc1nc2ccccc2n1CC(=O)N1CCOCC1	2	-6	0	62*	13	14
CCOc1ccccc1NC(=O)CCc1nc2cccnc2n1-c1ccccc1	0	5	0	5	·	·
CN1[C@@H](C(=O)Nc2cc(Cl)ccc2O)C[C@@H](c2cccs2)NS1(=O)=O	0	14	0	70*	9	6
CCOc1ccc(NC(=O)c2c(Cl)ccc(Cl)c2OC)cc1	-1	9	0	1	·	·
COc1ccc(CN2C[C@@H]3C[C@@H](c4ccccc4C)N4CCC[C@@]34C2=O)cc1	-2	-6	0	4	·	·
O=C(c1ccccc1)c1cccn1CC(=O)N1CCCCCC1	1	3	0	63*	10	10
COc1ccc(OC)c(CN2CCN(Cc3cccc(F)c3)CC2)c1	0	-3	0	75*	3	20
CCN1CCN(c2c(Cl)cccc2NC(=O)c2ccc(Cl)s2)CC1	-1	-3	0	8	·	·
COc1ccc(Cc2noc(-c3ccc(C)cc3)n2)cc1OC	1	-4	0	-4	·	·
O=[N+]([O-])c1ccc(N2CCN(Cc3ccncc3)CC2)cc1	1	8	0	61*	0	-1
COc1ccc(CN(C)CCN(C)C)cc1C	-1	0	0	58*	3	16
O=C(CC1OC(=O)C(Br)=C1Br)CC1OC(=O)C(Br)=C1Br (stereo not given)	-1	1	-1	74*	14	2
Cn1c(CN2CCN(Cc3ccccc3)CC2)nc(=O)c2ccccc21	-1	-4	0	71*	-17	3
SMILES	GPR151 activ	TEAD-YAP block	FBW7 act	MITF inh	MITF confirm	AlphaScreen intf2	others
CCCOc1ccc(C(=O)Nc2cccc(-c3nc4ncccc4o3)c2)cc1	0	0	0	69*	13	16
O=C(Nc1ccccc1)c1cccc(Br)c1	1	-25	0	14	·	·
CN(CCOc1ccccc1)Cc1nc2ccc(Cl)cc2n1CCO	0	-1	0	78*	18	17
O=C(COC(=O)c1ccc(O)c(O)c1)Nc1ccc(Cl)cc1[N+](=O)[O-]	-1	9	0	7	·	·
CN(CCOc1ccccc1)CC(=O)Nc1ccc(C(F)(F)F)cc1	-1	0	0	66*	-17	2
CN(C)c1cccc(Nc2nc(N)c3ncn(-c4ccsc4)c3n2)c1	-1	10	0	9	·	·
CC(NCc1cccnc1)C(=O)Nc1ccccc1 (stereo not given)	-1	-1	0	75*	11	10
Cc1cc2c(cc3c(=O)n(CC(=O)NCc4ccc(OC(C)C)cc4)ncn32)s1	0	13	1	8	·	·
CCN(CC)Cc1ccc(O)c2ncccc12	-2	51*	-1	93*	102*	100*
CSc1ccccc1NC(=O)c1ccccc1NS(C)(=O)=O	1	7	0	10	·	·
CN1CCN(C(=O)c2ccc(-c3nc(NCc4nc5ccccc5[nH]4)c4ncn(C5CCCCC5)c4n3)cc2)CC1	0	5	0	15	·	·
CCn1c2ccccc2c2cc(CN3CCN(Cc4ccccc4[N+](=O)[O-])CC3)ccc21	-1	-8	0	65*	0	-6
O=C(Nc1ccc(Br)cc1)Nc1cccc(Cl)c1	0	-30	1	57*	1	6
CN=C1S/C(=C\c2ccc(-c3cccc(C(=O)O)c3)o2)C(=O)N1C	2	-31	0	15	·	·
C/C(CC(=O)NC12CC3CC(CC(C3)C1)C2)=N\NC(=O)c1ccccc1Br	-2	-16	0	4	·	·
CC(C)(C)c1ccc(C(=O)O/N=C(\N)c2ccncc2)cc1	4	-64	1	1	·	·
COc1ccccc1C(=O)NNC(=O)c1cnccn1	1	11	-1	7	·	·
Cc1ccc2c(c1)c(=O)c1ccccc1n2CC(=O)Nc1ccc(F)cc1Cl	0	-2	0	4	·	·
Cc1cn2c3c(=O)n(C)c(=O)n(C)c3nc2n1CCc1ccccc1	-1	10	0	55*	-4	16
O=[N+]([O-])c1cccc(CN2CCN(S(=O)(=O)c3ccc(Cl)cc3)CC2)c1	-1	3	0	64*	13	16
COc1cc(OC)cc(C(=O)NCc2nnc(SCC(=O)N3N=C(c4cccs4)CC3c3ccc(C)cc3)n2-c2ccc(F)cc2)c1 (stereo not given)	2	3	0	0	·	·
Cc1cc(C)nc(Nc2c(C)cccc2C)n1	0	2	0	-1	·	·
O=C(c1cccc2ccccc12)N1CCN(Cc2cccc([N+](=O)[O-])c2)CC1	0	6	0	76*	14	18
O=C(CN1CCN(C(=O)NCc2cccs2)CC1)c1ccco1	-1	5	0	58*	9	28
O=C(CNC1CCCCCC1)Nc1ccc(CN2CCCCC2)cc1	0	5	0	67*	8	15
c1ccc(COc2ccc(OCCn3ccnc3)cc2)cc1	1	-45	0	81*	7	2
Cc1cc(C(=O)CSc2nc3ccccc3[nH]2)c(C)n1C1CC1	-1	-71	0	7	·	·
O=C1[C@@H]2C[C@@H](O)CN2C(=O)[C@H]2CN(Cc3ccccc3F)CCN12	0	1	0	2	·	·
